Here are results for 12 compounds from PubChem BioAssay (Tox21).

A short description of experiment [1]: qHTS assay to identify small molecule agonists of the RXR signaling pathway - cell viability counter screen (AID 1159529). Note: series mostly up to about 77 µM; nearly all actives have a fitted effect of over 50% in size. Put shortly:
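Luminescence from CellTiter-Glo (30 min, RT) measured viability in the same wells as the beta-lactamase reporter readout. Cells: GeneBLAzer RXR-alpha HEK 293T, 2% charcoal-stripped FBS. Compound exposure 16 hr, 37 C.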

Experiment [2] can be described thus: qHTS assay to identify small molecule antagonists of the retinoid acid receptor (RAR) signaling pathway - cell viability counter screen (AID 1159551). Note: nearly all actives have a fitted effect of over 35% in size. A digest of the protocol: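 Cytotoxicity counter screen in C3RL4 cells: 6 h compound exposure with 1 uM retinol (final), viability from cellular ATP by luminescence.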
Background: Quantitative high-throughput screening tests each substance at several concentrations.

A short description of experiment [3]: qHTS assay to identify small molecule antagonists of the retinoic acid receptor (RAR) signaling pathway (AID 1159552; note: nearly all actives have a fitted effect of over 50% in size). Put shortly: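 Luminescence from a RARE luciferase reporter in C3RL4 cells served as read-out. Cells received compounds together with 1 uM final retinol and incubated 6 hr at 37 C before detection reagent was added for 30 min at room temperature.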

Experiment [4] can be described thus: qHTS assay to identify small molecule agonists of the retinoic acid receptor (RAR) signaling pathway (AID 1159553). Note: potency is the fitted concentration of half-maximal effect. A digest of the protocol:
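Agonist activity was scored in C3RL4 cells bearing a retinoic acid response element luciferase construct. Cells were treated with compounds for 6 hr at 37 C, and luciferase signal was measured as luminescence.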

Experiment [5] is described as follows: qHTS assay to identify small molecule antagonists of the estrogen related receptor (ERR) signaling pathway from Tox21 library - cell viability counter screen (AID 1224834). Note: nearly all actives have a fitted effect of over 30% in size. Put shortly:
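Cytotoxicity of test substances is gauged in the same ERR cells used for the antagonist screen, after 17.5 h of compound treatment at 37 C, by CellTiter-Fluor fluorescence measured after 30 min.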

For experiment [6], the target named is Luciferin 4-monooxygenase (Photinus pyralis) (UniProt P08659). Put plainly: qHTS assay to identify small molecule inhibitors of firefly luciferase (AID 1224835). Note: nearly all actives have a fitted effect of over 25% in size. Note: potency is the fitted concentration of half-maximal effect. Put shortly: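 Biochemical qHTS: compounds run as interplate titrations against purified firefly enzyme, with D-luciferin and ATP each at its KM concentration. Light output recorded by CCD imaging.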
Chain of Luciferin 4-monooxygenase (Photinus pyralis) (P08659 whole entry, looked up): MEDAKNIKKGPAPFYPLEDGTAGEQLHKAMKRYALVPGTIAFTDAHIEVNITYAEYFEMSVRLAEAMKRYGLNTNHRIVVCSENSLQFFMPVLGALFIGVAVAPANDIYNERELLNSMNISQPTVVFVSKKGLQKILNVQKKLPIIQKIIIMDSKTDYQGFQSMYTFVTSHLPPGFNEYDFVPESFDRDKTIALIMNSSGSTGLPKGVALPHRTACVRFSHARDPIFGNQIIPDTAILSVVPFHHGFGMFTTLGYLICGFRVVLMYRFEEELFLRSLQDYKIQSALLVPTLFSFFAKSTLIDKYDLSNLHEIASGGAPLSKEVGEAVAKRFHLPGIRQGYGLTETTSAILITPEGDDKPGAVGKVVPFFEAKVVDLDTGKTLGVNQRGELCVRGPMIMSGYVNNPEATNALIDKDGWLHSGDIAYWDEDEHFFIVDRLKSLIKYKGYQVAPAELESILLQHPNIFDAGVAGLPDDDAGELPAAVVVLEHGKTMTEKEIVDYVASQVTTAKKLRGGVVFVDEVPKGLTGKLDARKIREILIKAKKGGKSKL

The nature of experiment [7]: qHTS assay to identify small molecule agonists of the constitutive androstane receptor (CAR) signaling pathway - cell viability counter screen (AID 1224836). Note: series mostly up to about 92 µM; nearly all actives have a fitted effect of over 45% in size. A digest of the protocol: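 Viability read-out: CellTiter-Fluor fluorescence after 23 h compound exposure at 37 C/5% CO2 in double-stable HepG2-CYP2B6-hCAR cells, with PK11195 present at 0.75 uM final; compounds tested in 15-point titration.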

Experiment [8] can be described thus: qHTS assay to identify small molecule antagonists of the constitutive androstane receptor (CAR) signaling pathway - cell viability counter screen (AID 1224837). Note: series mostly up to about 92 µM; nearly all actives have a fitted effect of over 45% in size. A digest of the protocol: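 Multiplexed cytotoxicity read-out for the CAR antagonist screen: double-stable HepG2-CYP2B6-hCAR cells co-treated with 50 nM CITCO (final) and compound over 15 concentrations, incubated 23 hr, then assessed by CellTiter-Fluor fluorescence.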

For experiment [9], the target named is Retinoic acid receptor RXR-alpha (Homo sapiens) (UniProt P19793). Description: qHTS assay to identify small molecule agonists of the RXR signaling pathway (AID 1159527; calls by dose curve; note: nearly all actives have a fitted effect of over 35% in size). Put shortly:
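Agonist mode; 9-cis retinoic acid positive control. HEK 293T UAS-bla reporter cells, 2% charcoal-stripped FBS, 16 hr compound exposure at 37 C/5% CO2. LiveBLAzer B/G FRET substrate 2 hr RT; ex 405, em 460/530 nm.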

A short description of experiment [10]: qHTS assay to identify small molecule antagonists of the estrogen related receptor signaling pathway with the pleiotropic PPARgamma coactivator (PGC) from Tox21 10K library - cell viability counter screen (AID 1224840; active = well fitted cell-killing curve with a large enough effect in the repeat runs, not every such curve was filed as active; note: nearly all actives have a fitted effect of over 40% in size). A digest of the protocol: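 Step one, plate 2,000 PGC/ERR cells per well; step two, incubate 6 h at 37 C/5% CO2; step three, pin-transfer compounds; step four, incubate 17.5 h; step five, add CellTiter-Fluor and read fluorescence after 30 min.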

Experiment [11] can be described thus: qHTS assay to identify small molecule antagonists of the estrogen related receptor signaling pathway with the pleiotropic PPARgamma coactivator (PGC) from Tox21 10K library (AID 1224841; call rule not given here; note: series mostly up to about 92 µM; actives are mostly falling curves and most rising ones were filed inactive; nearly all actives have a fitted effect of over 50% in size). A digest of the protocol: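 Antagonism in this quantitative HTS is taken from loss of luciferase signal in PGC/ERR cells. Cells (2,000/well) are treated with compounds in DMSO after a 6 h settling period and read by One-Glo luminescence after 18 h.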

Experiment [12] concerns the target Nuclear receptor subfamily 1 group I member 3 (Homo sapiens) (UniProt Q14994). Description: qHTS assay to identify small molecule agonists of the constitutive androstane receptor (CAR) signaling pathway (AID 1224839). Note: nearly all actives have a fitted effect of over 15% in size. Note: potency is the fitted concentration of half-maximal effect. Put shortly:
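Luminescence read-out (ONE-Glo, 30 min, room temperature) from double-stable HepG2-CYP2B6-hCAR cells exposed 24 h to 15-point compound series in presence of 0.75 uM PK11195 final.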

For experiment [13] the target is unchanged. Put plainly: qHTS assay to identify small molecule antagonists of the constitutive androstane receptor (CAR) signaling pathway (AID 1224838). Note: nearly all actives have a fitted effect of over 40% in size. A digest of the protocol:
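Compounds were titrated across 15 concentrations onto HepG2 cells double-stably expressing hCAR and a CYP2B6-2.2kb reporter, together with 50 nM CITCO (final). After 24 h at 37 C, luciferase activity was measured by luminescence.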

Inconclusive results are not listed. A number with no mark means an inactive call. The source made the active and inactive calls. Unless noted, calls come from the whole dose curve; as a rule, active = well fitted curve in the direction sought with a large enough effect in the repeat runs; inconclusive = weak or mixed curves; inactive = no such curve, though single readings can be large; an effect the other way counts as inactive or inconclusive.

Chain of Nuclear receptor subfamily 1 group I member 3 (Homo sapiens) (Q14994 whole entry, looked up): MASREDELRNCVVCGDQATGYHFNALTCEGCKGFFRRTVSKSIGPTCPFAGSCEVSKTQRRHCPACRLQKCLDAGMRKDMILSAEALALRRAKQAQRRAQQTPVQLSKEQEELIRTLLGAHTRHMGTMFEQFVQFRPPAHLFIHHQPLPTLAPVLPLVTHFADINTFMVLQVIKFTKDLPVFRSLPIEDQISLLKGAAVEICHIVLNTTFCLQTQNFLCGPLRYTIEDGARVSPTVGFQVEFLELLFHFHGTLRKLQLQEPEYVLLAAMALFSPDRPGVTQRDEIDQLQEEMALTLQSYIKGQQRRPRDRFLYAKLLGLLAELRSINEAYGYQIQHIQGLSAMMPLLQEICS
Chain of Retinoic acid receptor RXR-alpha (Homo sapiens) (P19793 whole entry, looked up): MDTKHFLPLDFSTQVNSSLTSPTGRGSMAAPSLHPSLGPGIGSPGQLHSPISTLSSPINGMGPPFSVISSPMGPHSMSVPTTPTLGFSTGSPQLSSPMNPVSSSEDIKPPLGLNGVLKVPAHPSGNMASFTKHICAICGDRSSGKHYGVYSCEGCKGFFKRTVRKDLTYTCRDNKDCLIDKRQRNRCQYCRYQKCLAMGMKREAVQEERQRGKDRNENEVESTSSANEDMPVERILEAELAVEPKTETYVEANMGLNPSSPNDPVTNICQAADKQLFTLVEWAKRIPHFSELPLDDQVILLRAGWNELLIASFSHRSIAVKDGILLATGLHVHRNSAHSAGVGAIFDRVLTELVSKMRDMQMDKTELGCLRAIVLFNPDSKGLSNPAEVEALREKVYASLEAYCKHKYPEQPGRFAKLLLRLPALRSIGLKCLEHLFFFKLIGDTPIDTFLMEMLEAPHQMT

As to `C1=COCCC1`, the Potency entry in experiment [1], in experiment [4], in [5], in [6], in [7] and in experiment [8] was “inactive” each time. Besides, the compound was called inactive in experiment [2] and in experiment [3].
For the compound `OCCc1ccncc1`, the outcome in experiment [9] and in [2] was inactive. The Potency result in experiment [1], in [4], in [5], in experiment [6], in experiment [7] and in experiment [8] was “inactive” in each case. In addition, the Potency result in experiment [10] and in experiment [11] was “inactive” throughout.
As to `Cc1ccc(S(=O)(=O)NC(=O)NC2CCCC2)cc1`, the outcome in experiment [9], in experiment [2] and in [3] was inactive. The Potency result in experiment [1], in [4], in experiment [5], in experiment [6], in experiment [7] and in experiment [8] was “inactive” throughout. The Potency result in experiment [12] and in experiment [10] was “inactive” throughout.
For `C=CC(=O)OCCCCCCCCCC`, the call in experiment [9], in experiment [2] and in [3] was inactive. The Potency entry in experiment [1], in experiment [4], in experiment [5], in experiment [6], in experiment [7] and in experiment [8] was “inactive” each time. Also, the Potency entry in experiment [13], in [12], in [10] and in experiment [11] was “inactive” throughout.
With `CC(C)NC(=O)c1ccccc1N`, the Potency result in experiment [1], in experiment [4], in experiment [5], in experiment [6], in experiment [7] and in experiment [8] was “inactive” each time. Also, the Potency result in experiment [12] and in [10] was “inactive” in each case. The result in experiment [2] and in experiment [3] was inactive.
For the compound `CC(C)(O)C(=O)O`, the Potency result in experiment [1], in [4], in [5], in experiment [6], in experiment [7] and in experiment [8] was “inactive” in each case. Also, the Potency entry in experiment [12] and in experiment [10] was “inactive” throughout. For the same compound, the call in experiment [2] and in [3] was inactive.
On to `Nc1ncnc2c1ncn2[C@@H]1O[C@H](CO)[C@@H](O)[C@H]1O`, for which the Potency entry in experiment [1], in [4], in experiment [5], in experiment [6], in [7] and in experiment [8] was “inactive” in each case. Besides, the Potency result in experiment [13] and in experiment [10] was “inactive” each time. Moreover, the result in experiment [2] and in experiment [3] was inactive.
For the compound `CCCCOC(=O)C(C)Oc1ccc(Oc2ccc(C(F)(F)F)cn2)cc1` (configuration not stated), the Potency entry in experiment [1], in [4], in [5], in experiment [6], in experiment [7] and in [8] was “inactive” each time. Moreover, the Potency entry in experiment [12] and in experiment [10] was “inactive” throughout. The result in [2] and in [3] was inactive.
On to `Cc1cc(C)n(CO)n1`, for which the Potency result in [1], in [4], in [5], in experiment [6], in experiment [7] and in experiment [8] was “inactive” in each case. The Potency result in experiment [10] was “inactive”. The compound was called inactive in experiment [2] and in experiment [3].
On to `CCc1ccc2c(c1)C(=O)c1ccccc1C2=O`, for which the Potency result in experiment [1], in [5], in experiment [7], in experiment [8], in experiment [13] and in [10] was “inactive” throughout. Besides, the result in experiment [2] and in experiment [3] was inactive. Further, the values for the Potency in [4], in [6] and in experiment [12] were 1.72 µM (active), 5.03 µM (active) and 27.3 µM (active), respectively.
For the compound `CCOC(C)OCC`, the Potency entry in experiment [1], in experiment [4], in experiment [5], in [6], in [7] and in [8] was “inactive” throughout. Also, the Potency result in experiment [10] is “inactive”. Besides, the compound was classed as inactive in [2] and in experiment [3].
In the case of `NC(=O)c1cc[n+](CC2=C(C(=O)[O-])N3C(=O)[C@@H](NC(=O)Cc4cccs4)[C@H]3SC2)cc1`, the Potency result in [1], in experiment [4], in experiment [5], in [6], in experiment [7] and in experiment [8] was “inactive” each time. For the same compound, the Potency result in [13], in [12] and in [10] was “inactive” each time. Moreover, the call in [2] and in experiment [3] was inactive.
